# Data from PubChem BioAssay.
# Records with an inconclusive call do not appear. The source made the active and inactive calls. Unless noted, no cut-off is given here; in the data, nearly all actives have AC50 up to about 26 µM.
# Tests used:
# [1] = viability loss in pontine glioma line – cell-based, SU-DIPG-XVII, MIPE5.0, CellTiter-Glo, qHTS, dose response (AID 1347060); conditions: CellTiter-Glo ATP luminescence;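 for AC50: cells exposed to compound for 48 hours before viability readout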
# [2] = viability loss in pontine glioma line – cell-based, SU-DIPG-XIII, MIPE5.0, CellTiter-Glo, qHTS, dose response (AID 1347064; cut-off not given, nearly all actives have AC50 up to about 23 µM;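 for AC50: cells exposed to compound for 48 hours before the viability read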); conditions: CellTiter-Glo ATP luminescence
# [3] = viability loss in pontine glioma line – cell-based, SU-DIPG-XXV, MIPE5.0, CellTiter-Glo, qHTS, dose response (AID 1347065); conditions: CellTiter-Glo ATP luminescence;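 note: cells exposed to compound for 48 hours before ATP readout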
# [4] = growth inhibition of DIPG cells – cell-based, MIPE5.0 library, qHTS (AID 1347068; cut-off not given, nearly all actives have IC50 up to about 30 µM;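 for IC50: cells exposed to compound for 48 hours before viability readout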); conditions: SU-DIPG-XXV viability
# [5] = JHH-DIPG-1 glioma cell viability, MIPE5.0 library, CellTiter-Glo luminescence, qHTS (AID 1347067); conditions: JHH-DIPG-1 glioma viability, CellTiter-Glo ATP luminescence;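 note: cells exposed to compound for 48 hours before readout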
# [6] = viability loss with induced miR-34 in A549 – imaging, A549 dox-inducible miR-34, nuclei and caspase counts, primary screen (AID 1347080;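 active = compounds whose cell count with miR-34 switched on is under 0.7 times the count with it off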); conditions: A549 miR-34 inducible, Hoechst nuclei count, 48 h
# [7] = MELAS cybrid and Rieske KO viability enhancers – cell-based, MELAS cybrids, Rieske KO mouse fibroblasts, CellTiter-Glo, primary screen (AID 1508586;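 active = mean z-score across replicates of 1.96 or higher in either the MELAS or the Rieske mutant cell line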;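 note: z relative to plate mean and SD of compound and empty wells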); conditions: low glucose
# [8] = stronger effect = lower value, cell number ratio, induced over uninduced
# [9] = measured here: relative caspase fold change +Dox/-Dox
# [10] = measured here: total cells with miR-34 induction, stronger effect = lower value
# [11] = measured here: total cells without miR-34 induction
# [12] = MELAS cybrid survival, CellTiter-Glo 48 h, stronger effect = higher value
# [13] = Rieske KO mouse fibroblast survival, CellTiter-Glo 72 h
smiles,measurement,setting,value
Cc1ncc(Cl)cc1NCc1ccc(C(=O)NC(CC2CCCC2)C(=O)NC2CC2)s1 (stereo not drawn),outcome,[1],inactive
same,outcome,[2],inactive
same,outcome,[3],inactive
same,outcome,[4],inactive
COc1cc([C@@H](CC(=O)O)c2ccc(C)c(CN3C[C@@H](C)Oc4ccccc4S3(=O)=O)c2)cc2nnn(C)c12,outcome,[1],inactive
same,outcome,[2],inactive
same,outcome,[3],inactive
same,outcome,[4],inactive
C[C@@H](c1ccc2nccn2c1)n1nnc2ncc(-c3cnn(C)c3)nc21,outcome,[1],inactive
same,outcome,[2],inactive
same,outcome,[3],inactive
same,outcome,[4],inactive
Cc1ccc(S(=O)(=O)Cc2nc(-c3ccc(C(=O)NCc4cccnc4)cc3)oc2C)cc1,AC50,[1],0.0525 µM (active)
same,AC50,[2],0.0166 µM (active)
same,AC50,[3],0.0148 µM (active)
same,AC50,[5],0.0209 µM (active)
same,fold change,[6]; [8],0.957 (inactive)
same,fold change,[6]; [9],0.598
same,cell count,[6]; [10],5090
same,cell count,[6]; [11],5320
same,z-score,[7]; [12],-0.778 (inactive)
same,z-score,[7]; [13],-0.8
CN1CCN(c2ccc(-c3cccc(CN4CCOCC4)c3)cc2NC(=O)c2c[nH]c(=O)cc2C(F)(F)F)CC1,outcome,[1],inactive
same,outcome,[2],inactive
same,outcome,[3],inactive
same,outcome,[4],inactive
COc1cc2ncnc(Oc3cccc(NC(=O)Nc4cc(C(C)(C)C(F)(F)F)on4)c3)c2cc1OC,AC50,[1],5.9 µM (active)
same,AC50,[2],16.6 µM (active)
same,AC50,[3],10.5 µM (active)
same,AC50,[5],14.8 µM (active)
same,fold change,[6]; [8],0.934 (inactive)
same,fold change,[6]; [9],0.373
same,cell count,[6]; [10],3270
same,cell count,[6]; [11],3490
same,z-score,[7]; [12],-0.488 (inactive)
same,z-score,[7]; [13],1.15
Cc1ccc(Nc2ncc3c(n2)N(C)C(=O)N(c2cc(NC(=O)c4cccc(C(F)(F)F)c4)ccc2C)C3)cn1,AC50,[1],0.105 µM (active)
same,AC50,[2],0.0742 µM (active)
same,AC50,[3],0.0118 µM (active)
same,IC50,[4],0.0742 µM (active)
Cc1c(F)ccc(C(=O)Nc2cc([N+](=O)[O-])ccc2N2CCN(C)CC2)c1Cl,AC50,[1],26.3 µM (active)
same,outcome,[2],inactive
same,outcome,[3],inactive
same,outcome,[4],inactive
COc1cc2c(cc1OC(C)C)[C@H](c1ccc(Cl)cc1)N(c1ccc(N(C)CC3CCC(N4CCN(C)C(=O)C4)CC3)cc1)C(=O)C2 (stereo partly drawn),AC50,[1],26.3 µM (active)
same,AC50,[2],20.9 µM (active)
same,AC50,[3],26.3 µM (active)
same,IC50,[4],29.5 µM (active)
COc1cccc(OCCCN)c1-c1cc(Nc2cnc(C#N)cn2)n[nH]1,AC50,[1],0.0332 µM (active)
same,AC50,[2],0.0742 µM (active)
same,AC50,[3],0.059 µM (active)
same,outcome,[4],inactive
COc1cc(/C=C(\C#N)C(=O)Nc2nnc(C(F)(F)F)s2)ccc1OCc1ccc(C(F)(F)F)cc1C(F)(F)F,AC50,[1],5.25 µM (active)
same,AC50,[2],4.17 µM (active)
same,AC50,[3],3.72 µM (active)
same,AC50,[5],14.8 µM (active)
same,fold change,[6]; [8],0.986 (inactive)
same,fold change,[6]; [9],0.417
same,cell count,[6]; [10],1620
same,cell count,[6]; [11],1640
CC(=O)N1CCC(Nc2cc(C(=O)NC[C@H](O)CN3CCc4ccccc4C3)ncn2)CC1,outcome,[1],inactive
same,outcome,[2],inactive
same,outcome,[3],inactive
same,outcome,[4],inactive
Cc1c(F)cccc1NC(=O)Nc1ccc(Cl)c(S(=O)(=O)[C@H]2CCCNC2)c1O,outcome,[1],inactive
same,outcome,[2],inactive
same,outcome,[3],inactive
same,outcome,[4],inactive
